Measurements: PubChem BioAssay
Active and inactive are the calls of the source.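 The calls were made as follows, unless noted: active = visually confirmed hit in the image check and inhibition above 20%; inconclusive = visually confirmed hit but inhibition not above 20%; inactive = no visual hit in the image check.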

Key:
[1] = inhibitors of TNFa-induced NFkB p65 translocation, primary screen, imaging, HUVEC, MLSMR starter and 10KST1 sets (AID 438;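 active = inhibition above 20% together with a positive visual image hit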;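 also: compound added about 3h40 before a 20 min TNFalpha stimulation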;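 as to inhibition: signal is the nuclear over cytoplasmic p65 intensity ratio per well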); conditions: HUVEC TNFa-induced p65 nuclear translocation; cell count: measured here: nuclei count (cytotoxicity indicator), at 2.08 µM; inhibition: at 2 µM, stronger effect = higher value, 0% TNFa-plus-vehicle, 100% no-TNFa wells
[2] = reduction of polyQ htt aggregates in cells – imaging, exon1htt(103Q)mCFP cells, high-content imaging, primary screen (AID 483;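 active = visual image review flags a hit and inhibition of aggregation exceeds 20%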;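 also: compound exposure lasted 3 days before fixation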;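 as to nuclei count: percent of the per-plate median nuclei count of sample wells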); conditions: exon1htt(103Q)mCFP cell line, aggregate imaging, at 2 µM; inhibition of aggregation: stronger effect = higher value; nuclei count: measured here: cell count, toxicity
[3] = endothelial E-selectin expression blockers – imaging, HUVEC, immunofluorescence, MLSMR starter and 10KST1 sets, primary screen (AID 487); conditions: HUVEC TNFalpha-induced E-selectin immunofluorescence imaging, at 2 µM; inhibition: stronger effect = higher value; nuclei count: measured here: cell number, toxicity;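 as to inhibition: signal is fraction of cell area covered by stained E-selectin grains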;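 as to nuclei count: 100% = median nuclei count of all wells on the same plate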
[4] = target: Voltage-gated potassium channel subunit beta-2 (Rattus norvegicus) (UniProt P62483); experiment: inhibitors of rat Kvbeta2 reductase activity – biochemical, NADPH fluorescence, primary screen (AID 622;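 active = fluorescence slope higher than the sample average by over 3 SD, cut at about -0.22 in these data, passing the limit was not always enough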;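 also: slope of raw intensity against log time taken from 70 to 1610 s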); conditions: recombinant KvBeta, 4-cyanobenzaldehyde reduction, at 10 µM, stronger effect = higher value
Voltage-gated potassium channel subunit beta-2 (Rattus norvegicus), sequence (P62483 whole entry, looked up): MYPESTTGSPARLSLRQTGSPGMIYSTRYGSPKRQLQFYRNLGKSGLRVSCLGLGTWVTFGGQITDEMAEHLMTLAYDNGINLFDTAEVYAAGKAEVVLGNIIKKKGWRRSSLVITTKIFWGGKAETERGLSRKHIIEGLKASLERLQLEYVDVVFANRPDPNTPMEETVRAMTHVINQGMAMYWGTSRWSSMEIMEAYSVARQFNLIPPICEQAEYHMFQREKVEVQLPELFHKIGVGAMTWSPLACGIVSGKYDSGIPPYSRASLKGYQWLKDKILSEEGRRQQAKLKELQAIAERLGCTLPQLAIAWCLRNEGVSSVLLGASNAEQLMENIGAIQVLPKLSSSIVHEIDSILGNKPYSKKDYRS

[5] = target: Voltage-gated potassium channel subunit beta-2 (Rattus norvegicus) (UniProt P62483); experiment: enhancers of rat Kvbeta2 NADPH turnover – biochemical, NADPH fluorescence, primary screen (AID 623;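 active = NADPH fluorescence slope more negative than the mean of all samples by about 3 SD, 99.7% confidence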;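 also: fluorescence intensity change per second fitted from 20 to 320 s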); conditions: Recombinant KvBeta, NADPH fluorescence decrease slope, 10 min; at 10 µM; stronger effect = lower value
[6] = target: Alpha-2C adrenergic receptor (Homo sapiens) (UniProt P18825); experiment: compounds altering alpha2C-coupled GIRK flux – cell-based, HEK293 alpha2C/GIRK1/2, thallium flux, primary screen (AID 624;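 active = fluorescence slope after compound addition differing from the mean of all screened samples at 99.7% confidence, in either direction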;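 also: slope of fluorescence ratio to pre-addition baseline per second over 15 to 24 s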); conditions: thallium flux BTC fluorescence, at 10 µM, actives lie on both sides
Alpha-2C adrenergic receptor (Homo sapiens), sequence (P18825 whole entry, looked up): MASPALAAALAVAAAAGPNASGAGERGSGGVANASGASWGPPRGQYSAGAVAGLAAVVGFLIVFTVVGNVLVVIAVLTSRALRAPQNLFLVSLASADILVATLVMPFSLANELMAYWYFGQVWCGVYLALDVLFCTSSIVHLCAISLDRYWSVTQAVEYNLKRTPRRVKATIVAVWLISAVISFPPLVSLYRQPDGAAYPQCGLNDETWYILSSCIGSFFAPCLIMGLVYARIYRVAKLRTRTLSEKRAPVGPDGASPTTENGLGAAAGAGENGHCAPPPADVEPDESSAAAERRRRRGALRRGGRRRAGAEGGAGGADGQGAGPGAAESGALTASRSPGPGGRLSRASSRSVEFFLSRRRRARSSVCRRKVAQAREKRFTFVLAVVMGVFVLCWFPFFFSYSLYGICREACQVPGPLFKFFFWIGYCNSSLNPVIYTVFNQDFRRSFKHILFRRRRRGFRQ

[7] = blockers of RIG-like receptor reporter activation – cell-based, Sendai virus stimulus, luciferase, 10K MLSCN set, TLR/RLR signaling modifier project, primary screen (AID 602276;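 active = inhibition at or above 50% at 10 µM; inactive = inhibition below 50%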;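 also: firefly luciferase from ISG56 promoter only with Renilla not read in this screen; 0% = Sendai virus plus DMSO and 100% = medium plus DMSO without virus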); conditions: HEK293 RL24 IRF3 luciferase reporter, at 10 µM, stronger effect = higher value
[8] = TLR3 IRF3 reporter activation blockers – cell-based, poly I:C stimulus, luciferase, 10K MLSCN set, primary screen (AID 602277;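 active = inhibition of the reporter signal at or above 50%; inactive = inhibition below 50%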); conditions: HEK293-TLR3 RL24 IRF3 luciferase reporter, at 10 µM, stronger effect = higher value

| SMILES | cell count [1] | inhibition [1] | inhibition of aggregation [2] | nuclei count [2] [%] | inhibition [3] | nuclei count [3] [%] | fluorescence slope [4] | NADPH fluorescence slope [5] | slope [6] | inhibition [7] | inhibition [8] |
| --- | --- | --- | --- | --- | --- | --- | --- | --- | --- | --- | --- |
| COc1cccc(C2C(C(N)=O)=C(C)Nc3nc(CCCO)nn32)c1OC (configuration not stated) | 480 | 5% (inactive) | 11.5% (inactive) | 102 | -24.5% (inactive) | 94.1 | -0.455 (inactive) | -2.8e-05 (inactive) | 0.00572 (inactive) | -11.2% (inactive) | 7.06% (inactive) |
| O=C(c1ccco1)N1CCN(/C(=N/S(=O)(=O)c2cccs2)c2ccccc2Cl)CC1 | 852 | -5.6% (inactive) | 2.4% (inactive) | 103 | 33.2% (inactive) | 95.1 | -0.491 (inactive) | -5.1e-05 (inactive) | 0.00477 (inactive) | -2.11% (inactive) | 12.2% (inactive) |
| COc1ccc(C)cc1NS(=O)(=O)c1ccc(NS(=O)(=O)c2ccc(NC(C)=O)cc2)cc1 | 345 | -7.8% (inactive) | -15.2% (inactive) | 99.4 | -16.4% (inactive) | 119 | -0.514 (inactive) | -6e-05 (inactive) | 0.00545 (inactive) | 19.9% (inactive) | 24.8% (inactive) |
| CN1CCN(C(=O)c2ccc3c(=O)n(CCc4ccccc4)c(=S)[nH]c3c2)CC1 | 551 | -13.1% (inactive) | -0.8% (inactive) | 77 | -44.1% (inactive) | 98.9 | -0.459 (inactive) | 5.7e-06 (inactive) | 0.00697 (inactive) | 4.3% (inactive) | 23.3% (inactive) |
| N=c1c(C(=O)NCc2ccc3c(c2)OCO3)cc2c(=O)n3ccccc3nc2n1Cc1cccnc1 | 690 | -5.2% (inactive) | -21.7% (inactive) | 72.7 | -18.5% (inactive) | 109 | -0.427 (inactive) | 3.2e-05 (inactive) | 0.00617 (inactive) | 13.3% (inactive) | 23.4% (inactive) |
| CCOC(=O)Cn1nnc(-c2ccc(SC)cc2)n1 | 729 | -6.9% (inactive) | -11.1% (inactive) | 102 | -69.2% (inactive) | 116 | -0.329 (inactive) | -6.5e-05 (inactive) | 0.00483 (inactive) | 11.7% (inactive) | 16.7% (inactive) |
| CC(NCc1ccco1)C(=O)N1CCc2ccccc2C1 (configuration not stated) | 705 | -49% (inactive) | 6.5% (inactive) | 105 | 27% (inactive) | 108 | -0.48 (inactive) | -0.000253 (inactive) | 0.00559 (inactive) | -8.88% (inactive) | 1.37% (inactive) |
| COc1cccc(C2CC(c3ccc(C)cc3)n3nc(N)nc3N2)c1 (configuration not stated) | 510 | -0.9% (inactive) | -5.2% (inactive) | 106 | -34.1% (inactive) | 106 | -0.615 (inactive) | -2.8e-06 (inactive) | 0.00794 (inactive) | 9.08% (inactive) | 24.7% (inactive) |
| COC(=O)C(C)Sc1nc2c(c(=O)n1-c1ccccc1)SCC2 (configuration not stated) | 330 | -1.4% (inactive) | -6.6% (inactive) | 113 | -51.5% (inactive) | 150 | -0.523 (inactive) | -7.6e-05 (inactive) | 0.00467 (inactive) | 7.35% (inactive) | 13.2% (inactive) |
| CCOc1ccc(N(CC)C(=O)COc2cc(=O)n(C)c3ccccc23)cc1 | 622 | 16.5% (inactive) | -19.7% (inactive) | 101 | -47.3% (inactive) | 118 | -0.516 (inactive) | 7.5e-06 (inactive) | 0.0065 (inactive) | 12.4% (inactive) | 29.8% (inactive) |
| CCC(C)(C)n1nnnc1C(c1ccc(OC)c(OC)c1)N1CCN(c2ccc(F)cc2)CC1 (configuration not stated) | 406 | 4% (inactive) | -1% (inactive) | 96.8 | 10.4% (inactive) | 106 | -0.442 (inactive) | -2.6e-05 (inactive) | 0.00413 (inactive) | 14% (inactive) | 43.5% (inactive) |
| CCCCN(C)C(=O)c1ccc(CS(=O)(=O)c2ccccc2C)o1 | 315 | -10.4% (inactive) | 10.5% (inactive) | 65.2 | -44.3% (inactive) | 111 | -0.569 (inactive) | -1.2e-05 (inactive) | 0.00658 (inactive) | 7.73% (inactive) | 13.7% (inactive) |
| CCOc1nc(-c2ccccc2)ccc1-c1noc(-c2ccc(OC)c(OC)c2)n1 | 418 | 11.7% (inactive) | -27.9% (inactive) | 99.7 | -27% (inactive) | 107 | -0.385 (inactive) | 5.6e-06 (inactive) | 0.0092 (inactive) | 8.22% (inactive) | 9.49% (inactive) |
| Cc1nc2ccc(S(=O)(=O)NCC(=O)N(C)Cc3ccco3)cc2s1 | 355 | 5.2% (inactive) | -6.5% (inactive) | 95.6 | -12.8% (inactive) | 101 | -0.503 (inactive) | -1.2e-05 (inactive) | 0.00704 (inactive) | 14.7% (inactive) | 14.5% (inactive) |
| O=C(Nc1ncnc2sc3c(c12)CCC3)c1ccco1 | 289 | -1.6% (inactive) | 0.8% (inactive) | 75.8 | -12.5% (inactive) | 118 | -0.327 (inactive) | -4.2e-05 (inactive) | 0.00564 (inactive) | -7.87% (inactive) | -0.691% (inactive) |
| COC(=O)CSC1=NS(=O)(=O)c2ccccc21 | 340 | 1.2% (inactive) | 19.6% (inactive) | 91.3 | 45.9% (inactive) | 113 | -0.5 (inactive) | -3.6e-05 (inactive) | 0.00571 (inactive) | 20.5% (inactive) | 21.4% (inactive) |
| COc1ccc(N(C(=O)c2ccco2)C(C(=O)NC2CCCC2)c2ccc(N(C)C)cc2)cc1OC (configuration not stated) | 596 | -18.8% (inactive) | -35.5% (inactive) | 116 | -96.5% (inactive) | 109 | -0.48 (inactive) | 3.2e-05 (inactive) | 0.00496 (inactive) | 3.23% (inactive) | 27.3% (inactive) |
| O=C(CN1CCCN(S(=O)(=O)c2ccc(Br)cc2)CC1)Nc1ccc2c(c1)OCO2 | 587 | -4.1% (inactive) | -15.4% (inactive) | 107 | -24.8% (inactive) | 84.9 | -0.491 (inactive) | -3.2e-05 (inactive) | 0.00566 (inactive) | 10.3% (inactive) | 38.2% (inactive) |
| CCCS(=O)(=O)N1CCN(C(=O)c2cccs2)CC1 | 559 | 7.2% (inactive) | 5.4% (inactive) | 91 | -58.9% (inactive) | 102 | -0.622 (inactive) | -3.8e-05 (inactive) | 0.00496 (inactive) | 13.1% (inactive) | 3.31% (inactive) |
| CCCNc1nc(N2CCOCC2)nc(N2CCOCC2)n1 | 193 | -17.4% (inactive) | 23.8% (inactive) | 92.2 | 3.6% (inactive) | 91.7 | -0.498 (inactive) | -2.3e-05 (inactive) | 0.00617 (inactive) | -9.95% (inactive) | 18.9% (inactive) |
| COc1ccc(C(CNC(=O)c2cc(C)oc2C)N2CCOCC2)cc1 (configuration not stated) | 711 | -0.8% (inactive) | -5.3% (inactive) | 103 | -140% (inactive) | 145 | -0.609 (inactive) | -9.2e-06 (inactive) | 0.00615 (inactive) | 11.1% (inactive) | 15.8% (inactive) |
| COc1ccc(-c2nc(C(N)=O)c3[nH]c(=O)n(-c4cccc(Cl)c4)c3n2)cc1OC | 743 | -1% (inactive) | 7.2% (inactive) | 100 | -63.8% (inactive) | 114 | -0.521 (inactive) | -3e-05 (inactive) | 0.00698 (inactive) | 3.83% (inactive) | 6.23% (inactive) |
| CCOc1ccc2[nH]c(=O)c(C(c3nnnn3CC3CCCO3)N3CCc4ccccc4C3)cc2c1 (configuration not stated) | 702 | 12.9% (inactive) | 3.6% (inactive) | 69 | -1.8% (inactive) | 119 | -0.598 (inactive) | -8.5e-06 (inactive) | 0.00562 (inactive) | 20.7% (inactive) | 31.2% (inactive) |
| CC1CCCN(C(=O)c2cc(F)c(F)cc2Cl)C1 (configuration not stated) | 888 | -1.3% (inactive) | 39.2% (inactive) | 88.6 | -25.2% (inactive) | 94 | -0.617 (inactive) | -3.8e-05 (inactive) | 0.00409 (inactive) | 2.92% (inactive) | 7.68% (inactive) |
| Cc1cc(C(=O)NCCCc2ccccc2)no1 | 765 | -8.2% (inactive) | 0% (inactive) | 105 | -58% (inactive) | 120 | -0.358 (inactive) | -1.1e-05 (inactive) | 0.00425 (inactive) | -11.5% (inactive) | -13.4% (inactive) |
| Cc1cccc(C2c3c(n(C)c(=O)n(C)c3=O)N=C3c4ccccc4C(=O)C32)c1 (configuration not stated) | 323 | -5.6% (inactive) | 6.9% (inactive) | 102 | -348% (inactive) | 113 | -0.383 (inactive) | 2.2e-05 (inactive) | 0.00343 (inactive) | 16% (inactive) | 3.75% (inactive) |
| CCSc1nnc(NC(=O)c2ccccn2)s1 | 351 | 2.9% (inactive) | 13.2% (inactive) | 85.6 | 21.4% (inactive) | 102 | -0.583 (inactive) | 3.3e-06 (inactive) | 0.00493 (inactive) | 4.15% (inactive) | 15.7% (inactive) |
